Assay outcomes deposited in PubChem by ICCB-Longwood Screening Facility, Harvard Medical School.
Only some compounds are listed: those with a hit (about 1.4% of all), similar ones and a draw of the others.
MenB inh – M. tuberculosis MenB inhibitors, primary screen, biochemical, absorbance; 1,4-dihydroxy-2-naphthoyl-CoA synthase (Mycobacterium tuberculosis (strain ATCC 25618 / …; MenB enzyme assay, absorbance read-out; inhibition, % (concentration not given with the values); actives 0.43% (n = 100,000); AID 540299, 2011; in the data active means inhibition above about 21%, passing the limit was not always enough
Target sequence (P9WNP5 whole entry, looked up): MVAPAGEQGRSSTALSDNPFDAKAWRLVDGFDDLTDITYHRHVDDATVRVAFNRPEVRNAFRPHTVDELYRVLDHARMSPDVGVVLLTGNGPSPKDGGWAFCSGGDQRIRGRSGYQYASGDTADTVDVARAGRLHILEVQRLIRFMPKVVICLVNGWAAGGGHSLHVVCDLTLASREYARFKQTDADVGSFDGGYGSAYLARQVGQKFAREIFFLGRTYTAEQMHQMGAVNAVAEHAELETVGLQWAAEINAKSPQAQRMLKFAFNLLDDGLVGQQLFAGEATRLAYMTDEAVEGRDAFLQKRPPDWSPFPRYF
MbtI inh – MbtI salicylate synthase inhibitors, primary screen, biochemical, fluorescence intensity; actives 0.89% (n = 100,000); inhibition, % (test concentration not listed); P9WFX0; purified MbtI enzyme, fluorescence intensity read-out; in the data active means inhibition mostly above about 56%, no sharp cut-off; inactive means mostly below about 77%
AID504770 – growth inhibition of E. coli YBA685, primary screen, V. cholerae RctB inhibitors | E. coli YBA685 rctB-dependent plasmid, OD600 growth, 3 h; stronger effect = lower value | z-score (test concentration not listed) | actives 0.27% (n = 130,000) | AID 504770, 2011; in the data active means z-score below about -2, passing the limit was not always enough
PV pol inh – poliovirus RdRp elongation inhibitors, primary screen, biochemical, fluorescence polarization, total intensity; actives 0.66% (n = 150,000); poliovirus polymerase elongation; stronger effect = lower value; % elongation, % (compound at 16.7 µg/mL); Genome polyprotein (Poliovirus type 1 (strain Mahoney)), P03300; in the data active means % elongation below about 90%
Starred values were filed as active, the others as inactive.

Screening Cc1cccc(NC(=O)CSc2nncc(=O)[nH]2)c1 returned MenB inh -11, MbtI inh 58*, AID504770 -0.15 and PV pol inh 100.
For c1ccc(C2CCCN(c3ncnc4nc[nH]c34)C2)cc1 (configuration not stated) the results were MenB inh -1, MbtI inh 0, AID504770 -0.25 and PV pol inh 99.
For c1ccc(OCc2nn3c(-c4ccccc4)nnc3s2)cc1 the results were MenB inh -45, MbtI inh 86*, AID504770 0.55 and PV pol inh 96.
Screening CCOC(=O)c1c(NC(=O)/C(C#N)=C/c2ccc(OC)cc2)sc2c1CCC2 returned PV pol inh 106.
For Cc1ccc(C(=O)NC2CCCCCC2)cc1NC(=O)c1ccco1 the results were MenB inh -3, MbtI inh -34, AID504770 0.1 and PV pol inh 99.
`CN1C(=O)/C(=c2/[nH][nH]c(=O)/c2=C\C=C\c2ccccc2)C(=O)c2ccccc21` gave MenB inh -14, AID504770 1.8 and PV pol inh 84*.
Screening O=C(NC1CCN(Cc2ccccc2)CC1)c1ccc(Cn2c(=O)c3ccccc3n(Cc3ccccc3)c2=O)cc1 returned PV pol inh 73*.
Screening C1=CCC2NC(C1)Cc1ccccc12 (configuration not stated) returned MenB inh 29*, MbtI inh -1, AID504770 -0.25 and PV pol inh 103.
Screening NNc1ccc(Cl)c(Cl)c1 returned MbtI inh -3, AID504770 -3.6* and PV pol inh 96.
Screening Cc1ccc(Cl)cc1NC(=O)Cn1c(=O)c(CNc2ccccc2)cc2cc3c(cc21)OCCO3 returned PV pol inh 102.
For Oc1ccc(CN2CCN(c3ccccc3)CC2)c2cccnc12 the results were MenB inh -51, MbtI inh -2, AID504770 2.3 and PV pol inh 106.
`O=C1C=CC(=O)C(c2ccc(C(=O)O)cc2)=C1` gave MenB inh -3, MbtI inh 91*, AID504770 0.2 and PV pol inh 97.
Screening CCc1cc(C(=O)O)c(SSc2sc(CC)cc2C(=O)O)s1 returned MenB inh -19, MbtI inh 102*, AID504770 -0.45 and PV pol inh 76*.
Screening Cc1ccccc1-n1c2nc(C#N)c(C#N)nc2c2c1nc(C(C)C)n1c3ccccc3nc21 returned MenB inh -23, MbtI inh -13, AID504770 0.05 and PV pol inh 120.
CCc1nc2ccccc2c(N)c1C was read as MenB inh 14, AID504770 -0.85 and PV pol inh 90*.
For CCOC(=O)C1CCCN(C(=O)CSc2ccc(NC(C)=O)cc2)C1 (configuration not stated) the results were MenB inh 0, MbtI inh 67*, AID504770 1.5 and PV pol inh 100.
CN(N)C1=NS(=O)(=O)c2ccccc21 was read as MenB inh 9, MbtI inh -6, AID504770 -0.35 and PV pol inh 100.
For Cc1cc(C)n(CCc2nc(-c3ccc(C)c(C)c3)cs2)n1 the results were MenB inh -47, MbtI inh 73*, AID504770 0.55 and PV pol inh 82*.
For COc1ccc(C(=O)Sc2nnnn2-c2ccccc2)cc1 the results were AID504770 -0.05.
For COC(=O)C1=C(N)OC2=C(C(=O)CCC2)C1c1ccc(OC)cc1 (configuration not stated) the results were MenB inh 37*, MbtI inh 4, AID504770 1.6 and PV pol inh 101.
Screening O=C(O)CC1(O)c2ccccc2C(=O)N1Cc1ccccc1 (configuration not stated) returned MenB inh -37, AID504770 1.6 and PV pol inh 90*.
Cc1ncc(CO)c(/C=N/N=C2\CC3CCC2(C)C3(C)C)c1O (configuration not stated) was read as MenB inh -12, MbtI inh -2, AID504770 0.15 and PV pol inh 102.
COc1ccc(NCc2nnc(SCC(N)=O)n2-c2ccc(C)cc2)cc1 was read as MenB inh 3, MbtI inh -4, AID504770 -0.6 and PV pol inh 103.
For O=c1cc(O)c2ccccc2[nH]1 the results were MenB inh -155, MbtI inh 55, AID504770 -0.85 and PV pol inh 101.
For CC1Cc2ccccc2N1C(=O)C1CCN(S(=O)(=O)c2ccc(-n3cnnn3)cc2)CC1 (configuration not stated) the results were MenB inh 39*, MbtI inh 2, AID504770 0.3 and PV pol inh 102.
For O/N=C/c1c(O)ccc2ccccc12 the results were MenB inh 32*, MbtI inh -49, AID504770 -0.05 and PV pol inh 98.
`Nc1nc(NS(=O)(=O)c2ccccc2)ns1` gave AID504770 -2.9*.
`C=CCc1cccc(O)c1O` gave MbtI inh 89*, AID504770 -0.05 and PV pol inh 101.
For O=C(Nc1ccc(Cl)c(-c2nc3cc(Cl)ccc3o2)c1)c1cc2ccccc2o1 the results were PV pol inh 105.
Cn1c(CS(=O)(=O)c2ccccc2)c(C#N)c2ccccc21 was read as MenB inh -14, AID504770 1.6 and PV pol inh 99.
For O=c1oc2c3ccccc3oc(=O)c2c2ccccc12 the results were MenB inh -3, MbtI inh 22, AID504770 0.25 and PV pol inh 99.
Screening COCCNC(=S)N1CCC(C(=O)c2ccc(F)cc2)CC1 returned MenB inh 37*, MbtI inh -2, AID504770 0.25 and PV pol inh 103.
For CC(C)N(C)NC(=S)Nc1ccccc1 the results were MenB inh 41*, MbtI inh -19, AID504770 -0.5 and PV pol inh 100.
CCN(CC)C(=O)Cn1cc(C#N)c2ccccc21 was read as MenB inh -8, AID504770 3.1 and PV pol inh 100.
For COc1ccccc1OCC(=O)Nc1cccc(C)n1 the results were MenB inh -36, MbtI inh -11, AID504770 -0.4 and PV pol inh 101.
Screening CC(C)(C)P(=O)(c1ccncc1)N1CCCCCC1 (configuration not stated) returned MenB inh -17, MbtI inh -16, AID504770 -1.6 and PV pol inh 105.
CCCCN(C(=O)c1c(C)oc2ncn(C)c(=O)c12)C1CCN(C(C)=O)CC1 was read as MenB inh -21, MbtI inh -26, AID504770 0.65 and PV pol inh 104.
`N#Cc1c(C(F)(F)F)cc(-c2cccs2)nc1SCc1nc2c(oc3ccccc32)c(=O)[nH]1` gave MenB inh -1, MbtI inh -78, AID504770 0.45 and PV pol inh 109.
For CC(c1nc2ccccc2c(=O)[nH]1)N1CCN(Cc2ccc(Cl)s2)CC1 (configuration not stated) the results were MenB inh -7, MbtI inh 9, AID504770 1.1 and PV pol inh -3.0*.
Screening CSc1nc(CSc2nnc(-c3ccccc3)n2-c2ccc(Cl)cc2)cc(=O)[nH]1 returned MenB inh -33, MbtI inh 7, AID504770 -0.85 and PV pol inh 104.
For O=C(Oc1c(Cl)cc(Cl)c2cccnc12)c1ccco1 the results were MenB inh -36, MbtI inh -8, AID504770 -3.4* and PV pol inh 98.
CCOC(=O)c1sc(N(C)C(C)=O)nc1C was read as MenB inh 39*, MbtI inh 19, AID504770 0.8 and PV pol inh 99.
